Data published in PubChem BioAssay (NCI).
The panel holds about 79,000 compounds, 15% with a hit somewhere; the sample as a whole holds those more often. Activity calls are given as the source filed them. No stated cut-off is given here; in the data, active means growth inhibition above about 70%; inactive means the rest.

experiment: NCI Yeast Anticancer Drug Screen. Data for the mlh1 rad18 strain (AID 175); conditions: S. cerevisiae mlh1 rad18 strain growth inhibition; at 50.0 µM; active compounds read high
In short: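 Read-out is yeast growth inhibition, calculated against vehicle-only controls. The compound was applied to a strain engineered with DNA damage repair alterations.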

SMILES	growth inhibition
CCNc1ncnc2[nH]ncc12	-5.3% (inactive)
CC(=O)[C@@]1(O)CC[C@H]2[C@@H]3CC[C@@H]4CC(=O)CC[C@]4(C)[C@H]3[C@@H](O)C[C@@]21C	-13.5% (inactive)
Cc1onc(-c2ccccc2Cl)c1C(=O)Cl	-29.3% (inactive)
C1=NCCc2ccccc21	15.2% (inactive)
CC(=O)Oc1c(Cl)cccc1-c1ccccc1	13.4% (inactive)
CC(C)N1CC(=O)N2CSCC2C1=O (stereo unspecified)	3.25% (inactive)
S=C=Nc1ccc2ccccc2c1	21.1% (inactive)
BrCc1cccc(C[P+](c2ccccc2)(c2ccccc2)c2ccccc2)c1	41% (inactive)
O=C(Nc1c(Cl)cc(Cl)cc1Cl)ON=C1CCCCC1	3.6% (inactive)
Cc1onc(-c2c(F)cccc2Cl)c1-c1ncc(-c2ccc(Br)cc2)o1	9.7% (inactive)
Oc1ccc(CCC2CCNc3ccccc32)cc1 (stereo unspecified)	-3.9% (inactive)
Cc1cccc(C)c1NC(=S)/N=C\c1c(O)[nH]c(=O)[nH]c1=O	-57.2% (inactive)
CC1(C)CC(=O)C=C(N)C1	5.45% (inactive)
Cc1cc(C)cc(OCC(=O)O)c1	3.4% (inactive)
S=CN1CCCCC1	-8.75% (inactive)
CN(C)Cc1ccccn1	2.55% (inactive)
COc1cc(C(=O)O)c(O)c(C(C)(C)C)c1	8.5% (inactive)
CC(=O)NC(CCc1ccc(Cl)c(Cl)c1)c1cccc(O)c(=O)c1 (stereo unspecified)	88.9% (active)

SMILES	growth inhibition
COC1OC(CO)C(OC)C(O)C1O (stereo unspecified)	-2.2% (inactive)
CC1=CC(=Nc2ccc(N(C)C)cc2)C=C(C)C1=O	-12.4% (inactive)
O=Cc1ccc(Cl)c(Cl)c1	-23.1% (inactive)
C=CC(=O)OC1CCC(C(C)(C)CC)CC1 (stereo unspecified)	-18.5% (inactive)
ClCC(Cl)[C@@H]1CC2C=CC1C2 (stereo partly specified)	-6.1% (inactive)
CC(=O)c1ccc(C)cc1	-11.6% (inactive)
Cc1nc(O)cc(=O)[nH]1	10.1% (inactive)
C/C(Cc1ccccc1)=N\O	7.25% (inactive)
Nc1ncc([N+](=O)[O-])cn1	-9.45% (inactive)
Cn1c(=O)c2nc3c(=O)n(C)c(=O)n(C)c3nc2n(C)c1=O	-2.25% (inactive)
ON1CCCC1	1.5% (inactive)
CCOc1ccc2c(c1)c(C)cc(C)[n+]2CC	-3.4% (inactive)
O=[N+]([O-])c1ccc2[nH]c(=S)n(/C=C(/c3ccc(Cl)cc3Cl)S(=O)(=O)Cc3ccc(Cl)cc3Cl)c2c1	-13.1% (inactive)
CN1C(=O)NC(c2ccc(Cl)cc2)(c2ccc(Cl)cc2)C1=O	91% (active)
CCOc1ccc(C(=O)O)cc1	31.1% (inactive)
O=C1NC(=O)C(c2ccccc2)O1 (stereo unspecified)	10.8% (inactive)
O=c1[nH]c(=O)c2cc(Cl)cc(Cl)c2[nH]1	7.3% (inactive)
CC1(C)OC2C(CO)OC(n3ccc(=O)[nH]c3=O)C2O1 (stereo unspecified)	-4.35% (inactive)
